Test results published in the supplement of paper PMC3842684.

Legend:
[1] = system: P. falciparum NF54-pfs16-GFP early (I-III) stage gametocytes; test: relative % inhibition of viable gametocyte number; higher = more gametocytocidal; conditions: stage: early (I-III) gametocyte, incubation 72 h
Summary of the method: (§1)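 Relative inhibition was normalised to in-plate vehicle and positive-control wells, with viable gametocytes defined on confocal images as elongated GFP objects whose MitoTracker Red signal exceeded a cut-off. NF54 pfs16-GFP gametocytes, magnet-isolated at early (I/IIa, day 2) or late (day 8) stage, were plated at 10% parasitaemia, 0.1% haematocrit with compound at 5 or 0.5 µM. Plates were incubated 72 h at 37°C, 5% CO2, 5% O2, then stained overnight.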

[2] = system: P. falciparum NF54-pfs16-GFP late (IV-V) stage gametocytes; test: as above; conditions: stage: late (IV-V) gametocyte, incubation 72 h
Summary of the method: as §1

Structure (SMILES): CC(C)(C)c1ccc(C(=O)Nc2c3c(nn2-c2cccc(Cl)c2)CSC3)cc1
- relative % inhibition ([1]; 0.5 µM): -12.5%
- relative % inhibition ([1]; 5 µM): 10.5%
- relative % inhibition ([2]; 0.5 µM): -5.32%
- relative % inhibition ([2]; 5 µM): 8.85%

Structure (SMILES): O=C(Nc1ccc(-c2nc3cc(NC(=O)c4ccc(Cl)cc4)ccc3[nH]2)cc1)c1ccc(Cl)cc1
- relative % inhibition ([1]; 0.5 µM): 6.74%
- relative % inhibition ([1]; 5 µM): 48.5%
- relative % inhibition ([2]; 0.5 µM): -5.09%
- relative % inhibition ([2]; 5 µM): 24.8%

Structure (SMILES): COc1ccc(-c2cc3c(SCC(=O)Nc4cc(C(F)(F)F)ccc4Cl)nccn3n2)cc1
- relative % inhibition ([1]; 0.5 µM): 14.5%
- relative % inhibition ([1]; 5 µM): -14.1%
- relative % inhibition ([2]; 0.5 µM): -14.3%
- relative % inhibition ([2]; 5 µM): 3.88%

Structure (SMILES): CCOc1ccc2nc(C)cc(Nc3ccc(N(C)C)cc3)c2c1
- relative % inhibition ([1]; 0.5 µM): 15.2%
- relative % inhibition ([1]; 5 µM): -42.1%
- relative % inhibition ([2]; 0.5 µM): -6.75%
- relative % inhibition ([2]; 5 µM): -10.3%

Structure (SMILES): O=C(Nc1ccc(Cl)cc1)N1CCN(c2ccc3nncn3n2)CC1
- relative % inhibition ([1]; 0.5 µM): 18%
- relative % inhibition ([1]; 5 µM): 6.7%
- relative % inhibition ([2]; 0.5 µM): 4.09%
- relative % inhibition ([2]; 5 µM): -7.25%

Structure (SMILES): CCc1c(C)c(=N)c2ccccc2n1C
- relative % inhibition ([1]; 0.5 µM): -1.08%
- relative % inhibition ([1]; 5 µM): 8.52%
- relative % inhibition ([2]; 0.5 µM): -17.1%
- relative % inhibition ([2]; 5 µM): -7.51%

Structure (SMILES): CN1C=C(c2ccc3ccccc3n2)C(c2c[nH]c3ccccc23)c2ccccc21 (stereo not drawn)
- relative % inhibition ([1]; 0.5 µM): 16.1%
- relative % inhibition ([1]; 5 µM): 49.6%
- relative % inhibition ([2]; 0.5 µM): 19.8%
- relative % inhibition ([2]; 5 µM): 34.8%

Structure (SMILES): COc1cc2c3cc1Oc1c(OC)c(OC)cc4c1C(Cc1ccc(O)c(c1)Oc1ccc(cc1)CC3N(C)CC2)N(C)CC4 (stereo not drawn)
- relative % inhibition ([1]; 0.5 µM): 1.03%
- relative % inhibition ([1]; 5 µM): 73.4%
- relative % inhibition ([2]; 0.5 µM): -24.9%
- relative % inhibition ([2]; 5 µM): 23.7%

Structure (SMILES): CC(=O)c1ccc(NC(=O)CSc2nc(-c3ccccc3Cl)ns2)cc1
- relative % inhibition ([1]; 0.5 µM): 3.99%
- relative % inhibition ([1]; 5 µM): 39.1%
- relative % inhibition ([2]; 0.5 µM): 22.2%
- relative % inhibition ([2]; 5 µM): 5.88%

Structure (SMILES): CC1CCCCN1CCCNC(=O)c1ccc2c(c1)sc1nc(-c3ccc(F)cc3)cn12 (stereo not drawn)
- relative % inhibition ([1]; 0.5 µM): 21.3%
- relative % inhibition ([1]; 5 µM): 88.1%
- relative % inhibition ([2]; 0.5 µM): 23.2%
- relative % inhibition ([2]; 5 µM): 17.8%

Structure (SMILES): Oc1c(C(Nc2ccccn2)c2cccc(Oc3ccccc3)c2)ccc2cccnc12 (stereo not drawn)
- relative % inhibition ([1]; 0.5 µM): 1.66%
- relative % inhibition ([1]; 5 µM): 98.2%
- relative % inhibition ([2]; 0.5 µM): 18.4%
- relative % inhibition ([2]; 5 µM): 97.7%

Structure (SMILES): O=C(Nc1ccccc1O)c1ccc(Oc2cccc(C(=O)Nc3ccccc3O)c2)cc1
- relative % inhibition ([1]; 0.5 µM): 20.5%
- relative % inhibition ([1]; 5 µM): 50.6%
- relative % inhibition ([2]; 0.5 µM): 14.1%
- relative % inhibition ([2]; 5 µM): 8.35%
